biological target: NADPH oxidase 4 (Homo sapiens) (UniProt Q9NPH5); assay: NOX4-dependent H2O2 signal modulators, primary screen, NOX inhibitor project, cell-based, HEK293-NOX4, tetracycline-induced, Amplex Red fluorescence (AID 1160); settings: 45 min, higher = more signal, called active from +8 up or from −8 down
Sequence (Q9NPH5 whole entry, looked up): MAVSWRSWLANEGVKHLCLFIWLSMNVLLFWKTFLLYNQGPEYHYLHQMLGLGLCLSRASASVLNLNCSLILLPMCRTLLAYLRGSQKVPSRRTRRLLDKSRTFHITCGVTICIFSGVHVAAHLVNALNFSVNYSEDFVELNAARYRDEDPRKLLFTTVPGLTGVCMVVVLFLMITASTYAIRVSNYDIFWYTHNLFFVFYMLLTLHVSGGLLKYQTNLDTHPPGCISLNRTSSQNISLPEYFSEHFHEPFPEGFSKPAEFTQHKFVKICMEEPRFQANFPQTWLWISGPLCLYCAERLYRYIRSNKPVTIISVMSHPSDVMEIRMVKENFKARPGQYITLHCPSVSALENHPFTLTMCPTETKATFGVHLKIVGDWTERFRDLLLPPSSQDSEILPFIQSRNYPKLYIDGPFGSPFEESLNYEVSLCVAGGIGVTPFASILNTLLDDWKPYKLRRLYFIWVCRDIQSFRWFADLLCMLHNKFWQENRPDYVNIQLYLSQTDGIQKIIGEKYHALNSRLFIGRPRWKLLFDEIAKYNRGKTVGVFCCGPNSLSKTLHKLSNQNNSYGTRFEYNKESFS

z-score, inactive:
C=CCOC(=O)[C@@H]1[C@H]2C(=O)O[C@H](c3ccccc3)[C@H](c3ccccc3)N2[C@H](c2ccc(OCCOC(=O)[C@@H]3C[C@@H]4C(=O)NCC(=O)N4[C@@H]3c3cccc(OCCO)c3)cc2)[C@@]12C(=O)Nc1ccc(I)cc12 1.19, C#CCN(C(/C=C/c1ccccc1)CO)C(C(=O)O)c1ccccc1 (centres undefined) -0.46, COC(=O)[C@@]1(Cc2ccc(F)cc2)[C@H]2c3cc(C(=O)N4CCCC4)n(Cc4cccc5ccccc45)c3C[C@H]2CN1C(=O)c1ccccc1 -0.021, CC(C)CNC(=O)[C@@H]1c2ccccc2C(=O)N(Cc2cc(C(F)(F)F)cc(C(F)(F)F)c2)[C@H]1c1ccc(CO)cc1 -0.815, COc1cc2c(cc1OC)CN(C(=O)[C@@H]1[C@H]3C(=O)O[C@H](c4ccccc4)[C@H](c4ccccc4)N3[C@H](c3ccccc3OCCO)[C@@]13C(=O)Nc1ccc(C#CCNC(N)=O)cc13)CC2 0.964, COC(=O)c1ccc(C(O)C2C=CC3C(=O)N(c4ccccc4)C(=O)C3N2Nc2ccc(C#N)cc2)o1 (centres undefined) -4.57, CC(=O)NCCCC[C@@H]1NC(=O)[C@@H]2C[C@H](C(=O)NCCCCCCNC(=O)CS)[C@H](c3ccc(O)cc3)N2C1=O -0.173, O=c1cccc(C=Cc2ccccc2)o1 -0.562, COc1ccc([Si](C)(C)[C@@H]2[C@@H](CC(=O)N3CCC[C@H]3CO)O[C@]3(C(=O)N(C)c4c(Br)cc(C)cc43)[C@H]2C)cc1 1.17

— PubChem BioAssay
